Compounds with a hit are over-represented: about 3.5% of the library has one in this group of screens.
Mtb bLac sens = beta-lactam sensitization of Mtb H37Rv, H37Rv; M. tuberculosis H37Rv growth with meropenem, percent inhibition; 0.27% of 330,000 active; inhibition, % at 25 µM; AID 434955, 2010; call rule not given here;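 also: growth measured after seven days incubation then overnight dye step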
GDH-TPI counter = GDH-TPI coupling enzyme inhibitors, primary screen, artefact control for M. tuberculosis FBA inhibitor project, biochemical, absorbance, full deck; GDH-TPI coupled enzyme counterscreen, NADH absorbance; inhibition, % at 4.8 µM; AID 588335, 2011; 1.2% of 360,000 active; in the data active = inhibition above about 30%
Mtb UGM inh = M. tuberculosis UGM enzyme inhibitors, primary screen, biochemical, fluorescence polarization, single point | purified UGM, fluorescence polarization probe displacement | AID 504406, 2011 | inhibition, % at 10 µM | 0.06% of 320,000 active | UDP-galactopyranose mutase (Mycobacterium tuberculosis (strain ATCC 25618 / H37Rv)), …; in the data active = inhibition above about 10%, passing the limit was not always enough; inconclusive = no clear call, values can overlap the other calls
FBA Mtb inh = Mtb FBA enzyme inhibitors, primary screen, biochemical, fluorescence, strain H37Rv. AID 588726, 2011. Fructose-bisphosphate aldolase (Mycobacterium tuberculosis (strain ATCC 25618 / H37Rv)), …. 2.3% of 360,000 active. purified M. tuberculosis FBA, fluorescence read-out. inhibition, % at 1 µM; in the data active = inhibition above about 27%
Rv3671c protease = Rv3671c serine protease inhibitors, primary screen, biochemical, fluorescence polarization, M. tuberculosis H37Rv | P9WHR9 | inhibition, % at 5.96 µM | 0.048% of 320,000 active | AID 2606, 2010; in the data active = inhibition above about 38%;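 also: extracellular domain of Rv3671c used as enzyme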
Target sequence (P9WHR9 whole entry, looked up, the tested form may be a part): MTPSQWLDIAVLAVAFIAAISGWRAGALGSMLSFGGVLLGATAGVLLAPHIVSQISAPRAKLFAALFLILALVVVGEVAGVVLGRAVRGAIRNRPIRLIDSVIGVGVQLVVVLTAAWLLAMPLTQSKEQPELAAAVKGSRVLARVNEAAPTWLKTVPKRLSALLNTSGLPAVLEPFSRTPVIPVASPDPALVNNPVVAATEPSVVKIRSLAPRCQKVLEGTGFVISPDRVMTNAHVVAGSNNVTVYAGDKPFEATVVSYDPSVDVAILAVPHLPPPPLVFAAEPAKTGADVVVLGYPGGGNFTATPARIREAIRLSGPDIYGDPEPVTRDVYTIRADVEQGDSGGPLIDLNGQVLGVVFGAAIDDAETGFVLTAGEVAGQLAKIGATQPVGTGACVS
Each line names hits and unclear results; the compound was inactive in the other large screens.

CCOC(=O)N1CCC(N2C(=O)c3ccccc3C2Nc2ccc3c(C)cc(=O)oc3c2)CC1 (stereo not drawn)	FBA Mtb inh active
CN(C)c1ccc(/C=N/NC(=O)c2ccc(Cl)cc2)cc1	GDH-TPI counter 31
C=CCSc1nnc(-c2cccc3ccccc23)o1	none (no result: Mtb UGM inh)
COc1cc(/C=N/Nc2nc(Nc3ccccc3)nc(-n3nc(C)cc3C)n2)cc(OC)c1OC	none
Cc1c(C)c2ccc(O[C@@H]3O[C@H](CO)[C@@H](O)[C@H](O)[C@H]3O)c(C)c2oc1=O	none (no result: Rv3671c protease)
CC(=O)c1cnc2c(-c3ccccc3)c(-c3ccccc3)nn2c1C	none
c1ccc2c(c1)C1=NCCN1c1ccccc1-2	FBA Mtb inh 73 (no result: Mtb bLac sens, Mtb UGM inh, Rv3671c protease)
Cc1cc(C(=O)N/N=C/c2ccccc2Br)no1	none
O=C(O)CCCC(=O)N1CCOCCOCCOCCOCC1	none
CN(C)c1ccc(/C=C2/C(=N\O)C3CCN2CC3)cc1	GDH-TPI counter 52
CC(=O)Oc1ccc2occ(/C=N/c3cc(=O)[nH]c(=S)[nH]3)c(=O)c2c1	GDH-TPI counter 39
CCC(=O)Nc1nc2ccc([N+](=O)[O-])cc2s1	GDH-TPI counter 31.0
CC(=O)Nc1ccc(S(=O)(=O)NCCC(=O)OCC(=O)NNC(=O)c2ccccc2)cc1	none
O=C(CCC1CCCC1)N1CCN(C(=O)c2ccco2)CC1	FBA Mtb inh 135
COc1cc(/C=C(/C#N)c2ccc(F)cc2)ccc1OCc1ccc(C(=O)O)o1	GDH-TPI counter 45
O=c1c2ccccc2nnn1CSc1ccc2c(c1)OCCO2	FBA Mtb inh 152
CN(C)C(=O)c1ccc(-n2cccn2)nc1	none
O=C(CCN1C(=O)NC2(CCCC2)C1=O)Nc1ccc(Sc2ccc(Br)cc2)cc1	none (no result: Mtb bLac sens, Mtb UGM inh, Rv3671c protease)
COC(=O)Cc1c(C(=O)OC)nnn1-c1ccc(OC(F)(F)F)cc1	none
O=C1CCCc2nc(N3CCCCC3)sc21	GDH-TPI counter 32
CCOC(=O)C(=CNc1ccc(N2CCOCC2)cc1)C(=O)OCC	GDH-TPI counter 63
COc1ccc2c(COC(=O)c3cccc(S(=O)(=O)NCC(C)C)c3)cc(=O)oc2c1	FBA Mtb inh 41.6
CCOC(=O)COc1ccccc1/C=N\NC(=O)c1cc2c(ccc3ccccc32)o1	GDH-TPI counter 31 (no result: Rv3671c protease)
N#Cc1nc(Cc2ccccc2)oc1N1CCC(C(N)=O)CC1	none
CSc1nc(SCC(=O)NCc2ccco2)c2c3c(sc2n1)COC(C)(C)C3	Mtb bLac sens inconclusive, GDH-TPI counter 36
O=C(Nc1ccc2c(c1)OCCO2)c1cnc2n(c1=O)CCS2	GDH-TPI counter 31
CCC(=O)Nc1c(OC(=O)CC)ccc2c(C)cc(=O)oc12	FBA Mtb inh 140
N#Cc1nc(-c2ccccc2Cl)oc1N1CCCCC1	none
COc1ccc(-c2nc3c(=O)n(C)c(=O)[nH]c3n2CCc2ccccc2)cc1	FBA Mtb inh 184.2
CCOc1ccc(/C=N/NC(=O)c2cc3c(OC)cc(OC)c(OC)c3[nH]2)cc1	GDH-TPI counter 33.5
COC(=O)c1ccc(C(=O)OC)c(NC(=S)N2CCC(C)CC2)c1	none
NC(=O)c1cccc2c1-c1ccccc1/C2=N/NC(N)=S	Mtb bLac sens inconclusive, GDH-TPI counter 41.0
Cc1ccc(Cl)cc1-c1ccc(C=Nc2ccc(N3CCOCC3)cc2)o1	GDH-TPI counter 33
On1ccccc1=S	none
COc1ccc(C2CC(=O)C=C(NCc3ccccc3)C2)cc1 (stereo not drawn)	none
CCOC(=O)Cc1csc(NC(=O)c2ccc(Br)o2)n1	none
Cc1ccc(C(CNS(=O)(=O)c2ccc([N+](=O)[O-])cc2)N2CCN(C)CC2)cc1 (stereo not drawn)	none
O=C(N/N=C1\CCS(=O)(=O)c2ccc(F)cc21)c1ccc(O)cc1	GDH-TPI counter 46
CCCCC(=O)Nc1ccc2oc(-c3cccnc3)nc2c1	FBA Mtb inh 141.0
COc1ccccc1C(=O)Nc1nnc([C@@H]2C[C@H](O)[C@@H](CO)O2)s1	none (no result: Mtb bLac sens, Mtb UGM inh, Rv3671c protease)
Cc1c(OCC(=O)N2C[C@H]3C[C@@H](C2)c2cccc(=O)n2C3)ccc2c3c(c(=O)oc12)CCC3	none
Cc1cccc2[nH]c(-c3ccc(NC(=O)c4ccco4)cc3)nc12	GDH-TPI counter 58
N#Cc1nc(-c2ccco2)oc1N1CCC(C(N)=O)CC1	FBA Mtb inh 124
COc1ccc(/C=N/NC(=O)CCc2c(C)n[nH]c2C)cc1OC	none
CC1(C)CC(=O)C2=C(C1)Nc1ccccc1NC2c1cccnc1 (stereo not drawn)	GDH-TPI counter 37
COc1ccccc1N=c1sc2ccccc2n1C	none
COCCOC(=O)/C(=C/c1ccc(OC(=O)c2ccccc2)cc1)C(C)=O	FBA Mtb inh 31
O=C(COc1cc2oc(=O)c3c(c2cc1Cl)CCC3)NCCCN1CCCC1=O	none
CCOC(=O)c1cn2nc(Oc3ccccc3)ccc2n1	none
CCOc1ccc(-c2cc(C)[n+](CCc3ccc(OC)c(OC)c3)c(-c3ccc(OCC)cc3)c2)cc1	GDH-TPI counter 31 (no result: Rv3671c protease)
Cc1ccc(S(=O)(=O)Nc2ccc(S(=O)(=O)Nc3nccs3)cc2)cc1C	none (no result: Mtb UGM inh)
COc1nc(-c2ccccc2)nc(C)c1CC(=O)O	none
COc1cc(OC)c(/C=N/NC(N)=S)cc1Br	GDH-TPI counter 35
N#Cc1nc(-c2ccc(OCc3ccc(Cl)cc3)cc2)oc1NCCCn1ccnc1	none
COc1ccccc1OCC(=O)Nc1c2c(nn1-c1ccccc1)CS(=O)(=O)C2	none
CN(C)C=NC(=O)/C(C#N)=C1\CCc2ccccc2N1	GDH-TPI counter 56
COc1ccc(-c2[nH]ncc2/C=N/NC(=O)c2cccc([N+](=O)[O-])c2)cc1OC	none
Cn1c2ccccc2c2c(C(=O)O)cn(C3CCCC3)c(=O)c21	none
C=C(C)Cc1c(C)c(C#N)c2nc3ccccc3n2c1NCCCN(C)C	none
O=C(O)CCCNC(=O)/C(=C\C=C\c1ccccc1)NC(=O)c1ccccc1Cl	none
O=C(Nc1ccc2nc(-c3ccc(Br)o3)[nH]c2c1)c1ccco1	GDH-TPI counter 40
Nc1ccc2nc(-c3ccc(N)c(Cl)c3)[nH]c2c1	GDH-TPI counter 32, FBA Mtb inh 119
CN(C)c1ccc(C2/C(=C(/O)c3ccccc3)C(=O)C(=O)N2CCCC(=O)O)cc1 (stereo not drawn)	GDH-TPI counter 31
O=C(O)c1ccc2c(c1)C(=O)N(c1cccc(S(=O)(=O)Nc3cccc(C(F)(F)F)c3)c1)C2=O	none (no result: Mtb UGM inh)
Cc1ccc(Nc2cc(C)nc3c(C)cccc23)cc1	GDH-TPI counter 31.7
CCOC(=O)Cc1c(C)nc(N)[nH]c1=O	none

Source: PubChem BioAssay
